The list is not random: actives were taken first. Their share in the collection is about 0.92%.
B2AR arrestin – qHTS assay of beta-arrestin-biased ligands of beta2-adrenergic receptor; Beta-2 adrenergic receptor (Homo sapiens), P07550; beta-arrestin recruitment to beta2AR, cell-based reporter; Potency, µM (titrated, usually from 46.1 µM), without a hit: at the top dose activation, usual class: activators; hit rate 0.02% among 330,000;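 further: potency means the concentration at half of the fitted maximal effect; 0% = DMSO controls and full agonism = EC100 isoproterenol or metaproterenol; nearly all actives have a fitted effect of over 65% in size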
Target sequence (P07550 whole entry, looked up): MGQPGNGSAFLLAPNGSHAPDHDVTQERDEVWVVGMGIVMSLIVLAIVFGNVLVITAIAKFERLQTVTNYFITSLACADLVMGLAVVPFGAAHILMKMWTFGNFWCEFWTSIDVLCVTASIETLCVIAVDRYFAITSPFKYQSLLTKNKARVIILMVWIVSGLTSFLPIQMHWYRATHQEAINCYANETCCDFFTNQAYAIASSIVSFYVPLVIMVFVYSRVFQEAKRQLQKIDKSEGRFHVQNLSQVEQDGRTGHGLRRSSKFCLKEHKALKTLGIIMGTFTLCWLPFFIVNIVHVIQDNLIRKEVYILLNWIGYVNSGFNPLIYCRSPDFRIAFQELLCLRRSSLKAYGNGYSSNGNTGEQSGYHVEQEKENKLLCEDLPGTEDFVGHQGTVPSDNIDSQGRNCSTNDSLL
miR-21 reporter – qHTS Assay for Modulators of miRNAs and/orActivators of miR-21 | HeLa miR-21 FLuc reporter, luciferase, 48 h | Potency, µM (top dose mostly 38.3 µM), without a hit: top-dose activity change, positive = activation, most hits filed as activators | 340,000 tested, under 10 active;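 further: % of control where 0% means no effect; miR-21 action dims this reporter so a rising signal means less miR-21 action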
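HeLa miR-21-FLuc reporter line, endogenous miR-21; 2000 cells/well in DMEM/10% FBS; compound titration up to ~40uM final, 48 h, 37 degree Celsius; luciferase detection reagent, 15 min lysis, CCD luminescence.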
uPA generation – qHTS for Inhibitors of Cell Surface uPA Generation; cell surface uPA generation assay, qHTS; Potency, µM (top dose mostly 38.3 µM), for the others: at the highest dose activity change, negative = inhibition, actives largely listed as inhibitors; hit rate 0.31% among 330,000; AID 540303, 2011; active means well fitted inhibition curve with a large enough effect; inconclusive means small, poorly fitted or top-dose-only effect; inactive means no such curve, though single readings can be large or run the other way; tested in mouse RAW 264.7 cells; further: potency means the concentration at half of the fitted maximal effect; on the % scale 0 is the no-effect control and ±100 the full control effect; nearly all actives have a fitted effect of over 55% in size
Coupling enz – qHTS Assay for Inhibitors of Fructose-1,6-bisphosphate Aldolase from Giardia Lamblia: Coupling assay counterscreen; coupling enzyme system counterscreen, AmpLite Red fluorescence; activity change, negative = inhibition, % at 58.2 µM, hits read low; hit rate 0.67% among 290,000; in the data active means activity change below about -30%; further: on the % scale 0 is the no-effect control and ±100 the full control effect
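Compounds tested against the coupling enzymes alone at 57.5 uM final; readout was AmpLite Red fluorescence (525/598 nm) after 20 min at RT.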
Giardia killer – Small Molecules that selectively kill Giardia lamblia: qHTS. hit rate 0.15% among 340,000. activity change, % at 7.66 µM, hits read low. AID 540267, 2011. Giardia lamblia trophozoite viability; in the data active means activity change below about -80%; inconclusive means between about -30% and that limit;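 further: parasites exposed to compound for two days anaerobically before the ATP read; on the % scale 0 is the no-effect control and ±100 the full control effect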
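Trophozoites 100 cells/well + cpd; 48 hrs, 37 deg C, anaerobic. ATPLite 1-Step added, 15-30 min RT, luminescence read (ATP-based viability).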
GALK inh – qHTS Assay for Inhibitors of Human Galactokinase (GALK) | P51570 | AID 1868, 2009 | hit rate 0.007% among 270,000 | Purified GALK, Kinase-Glo residual ATP luminescence | Potency, µM (series often up to 57.5 µM), inactives show top-dose activity change, negative = inhibition, most hits filed as inhibitors; further: potency means the concentration at half of the fitted maximal effect; on the % scale 0 is the no-effect control and ±100 the full control effect
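Quantitative HTS: GALK 5 nM, ATP 35 uM, galactose 100 uM, 1 h room temperature, then luciferase-based ATP detection.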
Numbers without * were called inactive; u = inconclusive; x = no result shown; [ ] = remark or other dose. Unless noted, the call rests on the fitted dose curve; in most records, active means well fitted curve in the direction sought with a large enough effect; inconclusive means small, poorly fitted or top-dose-only effect, or another doubt; inactive means no such curve, though single readings can be large; an effect the other way counts as inactive or inconclusive.

SMILES | B2AR arrestin | miR-21 reporter | uPA generation | Coupling enz | Giardia killer | GALK inh
COc1ccc(C2=Nn3c(nnc3-c3ccc(OC)c(OC)c3)SC2)cc1OC | x | x | x | -2 | x | x
O=S(=O)(c1ccc(OCC2CO2)cc1)c1ccc(OCC2CO2)cc1 (stereo unspecified) | 0% | -1% | 5.6µM* | 7 | -10 | 3%
CCCOC(=O)C1=C(C)N(C)C(=O)NC1c1cc2c(cc1[N+](=O)[O-])OCO2 (stereo unspecified) | 3% | -19% | 1% | -12 | 8 | 1%
Oc1c(CN2CCc3ccccc3C2)cc(Cl)c2cccnc12 | 7.1µM* | 23% | u | -15 | 4 | 1%
C=CCC(C)(Nc1ccccc1)C(=O)OCC (stereo unspecified) | x | x | x | 0 | x | x
Cc1ccc(-n2nc3c(N4CCC(C(=O)NC5CCC(C)CC5)CC4)nnc(C)c3c2C)cc1 (stereo unspecified) | x | -4% | x | x | x | x
O=C1C(=O)c2c(C(=O)c3ccccc3)coc2-c2ccccc21 | 0% | u | -14% | -80* | -5 | 3%
Cc1ccc(C)c(NC(=O)c2cnn3ccccc23)c1 | 0% | -39% | 11µM* | 1 | 7 | 0%
CN1C(=O)N(C)c2cccc3cccc1c23 | 0% | -5% | 4% | -4 | -22 | 0%
CCc1nc2nc(C)cc(Nc3cc(C)ccc3C)n2n1 | x | 7% | x | x | x | x
COC(=O)C1=C[C@@H](C(=O)OC)[C@@H]2C3=C(C(=O)C2(C)C)[C@H](c2ccccc2)[C@@H]2C(=O)N(c4ccccc4)C(=O)[C@@H]2[C@@H]3C1 | x | x | x | -2 | u | x
COc1ccccc1NC(=O)c1cc(S(=O)(=O)N(C)C2CCCCC2)ccc1F | x | 3% | x | x | x | x
CC1(OC(=O)CCc2ccccc2)C(=O)C=C2C=C(c3ccc(C#N)cc3)N(C3CCCC3)C=C2C1=O (stereo unspecified) | 0% | 7% | 2% | -27 | 32 | 1%
COC(=O)CCC(=O)OC1(C)C(=O)C=C2C=C(C3CC3)N(Cc3ccccc3)C=C2C1=O (stereo unspecified) | -1% | 0% | -4% | 2 | -13 | -3%
Cc1ccc(C)c(CN2C(=O)c3ccccc3S(=O)c3ccc(C(=O)NCCC4=CCCCC4)cc32)c1 (stereo unspecified) | x | 13% | x | x | x | x
COc1ccc([C@]23Cc4cc(OC)c(OC)cc4C(O2)C2=C(CCCC2=O)O3)cc1 | -1%[9.22 µM] | -14%[7.66 µM] | x | -18 | x | x
CC(=O)Nc1ccc(NC(=O)COC(=O)c2ccc([N+](=O)[O-])o2)cc1 | 0% | x | 0% | x | -3 | x
N#Cc1ccccc1/C=N/Nc1nc(-c2ccccc2)c2cc(Br)ccc2n1 | 0% | 0% | 0% | 2 | -14 | 0%
Cc1ccc(C2C(C#N)=C(N)SC(N)=C2C#N)c(C)c1 | 0% | -1% | 5% | -41* | -8 | 3%
CCOC(=O)c1c(C)oc2c1C(=O)c1ccccc1C2=O | 0% | 2% | u | -43* | -81* | -2%
Cc1ccc(-c2nc(=Nc3c(C)cc(C)cc3C)sn2-c2ccccc2)cc1 | x | x | x | x | -5 | x
C=CCOc1c(Br)cc(CNc2ccc(NC(=O)C(C)C)c(OC)c2)cc1OCC | u | 0% | -6% | -50* | -1 | x
COc1cc(/C=C/C(=O)OCC(=O)N2c3ccccc3CC2C)cc(OC)c1OC (stereo unspecified) | 0% | x | 10µM* | x | -1 | x
CCOc1ccc(S(=O)(=O)Nc2cccc(-c3ccc(OCC)nn3)c2)cc1 | x | 9% | x | x | x | x
C=CC(C)(C)c1c(O)c(CC=C(C)C)c(O)c2c(=O)c3ccc(O)c(O)c3oc12 | x | x | 11µM* | x | -7 | x
SMILES | B2AR arrestin | miR-21 reporter | uPA generation | Coupling enz | Giardia killer | GALK inh
N#C/C(=C\c1ccc(O)c(O)c1)C(=O)N1CCc2ccccc21 | 0% | x | 3.5µM* | x | -13 | x
CCc1ccccc1NC(=O)Cn1nnc(C(=O)NCc2cccc(OC)c2)c1N | 0% | 21% | 4µM* | 0 | 12 | -2%
CC1=Nc2cccc3cccc(c23)N1C | -2% | -12% | -2% | -32* | -6 | 0%
COc1ccc(OC)c(-c2cnc(OC(C)(C)C)nc2OC(C)(C)C)c1 | -2% | 23% | 2.2µM* | -4 | -14 | -2%
CCOc1ccc(C(=O)Nc2cc(C)ccn2)cc1 | 0% | 23% | -19% | -1 | -88* | 14%
COc1ccc(CN2C=C3C(=O)C(C)(OC(=O)C4CCCC4)C(=O)C=C3C=C2c2ccsc2)cc1 (stereo unspecified) | 0% | -3% | 7% | -4 | u | -1%
O=C(/C=C/c1ccccc1)Nc1ccc(Br)cn1 | 0% | -28% | 1.6µM* | -2 | -17 | 0%
COc1ccc2c(c1)sc1nc(-c3ccccc3)cn12 | 0% | u | -8% | -19 | -91* | 6%
CC(NC(=O)C12CC3CC(CC(C3)C1)C2)C(=O)N/N=C/C1=C(N2CCOCC2)C(=C\c2cccc([N+](=O)[O-])c2)/CC1 (stereo unspecified) | -1% | 2% | 6% | -1 | -6 | 0%
CC(=O)[C@@H]1[C@@H]2C(=O)N(Cc3ccccc3)C(=O)[C@@H]2C2c3ccccc3C=CN21 (stereo partly specified) | -1% | -7% | 0% | -33* | 4 | -6%
CC(C)(C)c1cc[n+](C2=C([O-])c3ccccc3C(=O)/C2=N\S(=O)(=O)c2cccs2)cc1 | -1% | 28% | -12% | -57* | 15 | 2%
O=C(CSc1nnc(-c2cccs2)o1)Oc1ccc(Cl)cc1 | x | -22% | x | x | x | x
COc1ccccc1CNc1nc(-c2ccoc2)nc2ccccc12 | x | x | x | 4 | x | x
CCn1c(CNc2ccc(OC)cc2)nnc1SCC(=O)N1CCCc2ccccc21 | 0% | -9% | 0% | -28 | 7 | 5%
COc1[nH]c(/N=C/c2ccco2)c(C#N)c1C#N | x | x | x | x | -23 | x
COc1ccc(-n2c(=O)c3ccc(C(=O)NCc4ccc(C)cc4)cc3n(CC(=O)Nc3ccc(C)cc3)c2=O)cc1 | x | -2% | x | x | x | x
O=C(CSc1nnc(-c2ccco2)c(-c2ccco2)n1)Nc1ccccc1 | 0% | -10% | -7% | -30* | -6 | 3%
CN(CCC#N)c1ccc(/C=C(\C#N)c2ccccn2)cc1 | 0% | -13% | 2.5µM* | -4 | u | 3%

High-throughput results (PubChem)
